Measured values reported in PubChem BioAssay (Tox21).
Where “and” joins values, the source holds several entries; their conditions need not be identical. Identical values can stand only once. Results filed as inconclusive are left out. Where a call stands in place of a potency, no number is given. Unmarked numbers belong to inactive results. Calls of active or inactive are those of the source. The call rests on the fitted dose curve; in most records, active means well fitted curve in the direction sought with a large enough effect in the repeat runs; inconclusive means weak or mixed curves; inactive means no such curve, though single readings can be large; an effect the other way counts as inactive or inconclusive.

Experiment: qHTS RealTime-Glo MT Cell Viability Assay in HEK293 cells - 24 hour (AID 1224886); further: nearly all actives have a fitted effect of over 50% in size; further: potency means the concentration at half of the fitted maximal effect; on activity change, negative = cytotoxicity: top concentration of the series differs between compounds
Settings: RealTime-Glo luminescence; series mostly up to 76.8 µM
Procedure, shortened: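 Cells + reagent dispensed (600 cells/well, HEK293) → 5 h at 37 C/5% CO2 → 23 nL compound in DMSO pinned → 40 h at 37 C → luminescence read at 0, 8, 16, 24, 32, 40 h.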

SMILES	Potency	activity change, negative = cytotoxicity
Nc1cc(Cl)ccc1Cl	inactive	
O=c1[nH]c(Cl)c(Cl)cc1Cl	inactive	
CCCCCCCCCCCCCCn1cc[n+](C)c1	7.78 µM (active) and 8.62 µM (active)	
Cc1ccc(C)c2ccccc12	inactive	
CC(Cc1ccccc1)N(C)Cc1ccco1 (stereo not drawn)	inactive	
O=C(CCCCl)c1ccc(F)cc1	inactive	
CCCCC/C=C\C/C=C\C/C=C\C/C=C\CCCC(=O)NCC(=O)O	inactive	
O=C(N[C@H]1N=C(c2ccccc2F)c2cccc3c2N(CC3)C1=O)c1cc2ccccc2[nH]1	inactive	
CNC(C)(C)Cc1ccccc1	inactive	
O=[N+]([O-])[O-].[Tl+]	inactive	
ClC(Cl)C(Cl)(Cl)Cl	inactive	
Brc1ccc(Oc2ccc(Br)cc2Br)c(Br)c1	49 µM (active)	
CC(=O)[O-].CC(=O)[O-].CC(=O)[O-].[Sb+3]		5.82% [at 2.72 µM]
COP(=S)(OC)Oc1nc(Cl)c(Cl)cc1Cl	inactive	
CC(C)Br	inactive	
[O-][Cl+3]([O-])([O-])O	inactive	

SMILES	Potency	activity change, negative = cytotoxicity
CC(C)[C@@H](Nc1ccc(C(F)(F)F)cc1Cl)C(=O)OC(C#N)c1cccc(Oc2ccccc2)c1 (stereo partly drawn)	inactive	
CSC1=N[C@@](C)(c2ccccc2)C(=O)N1Nc1ccccc1	inactive	
CCCC[N+]1(C)CCCC1 (tested in a mixture with another compound)	inactive	
Cc1ccc([N+](=O)[O-])[c]2c1[O][Hg]2	3.38 µM (active)	
COC(=O)/C=C(\C)OP(=O)(OC)OC	inactive	
COP(=S)(OC)Oc1ccc([N+](=O)[O-])c(C)c1	inactive	
CCC[CH2][Sn]([CH2]CCC)([O]C(C)=O)[O]C(C)=O	0.0879 µM (active)	
CC1CCCC1	inactive	
CCCCn1cc[n+](C)c1.[Cl][Fe-]([Cl])([Cl])[Cl]	inactive	
Nc1nc(N)c(N)c(N)n1	inactive	
CCC(C)Nc1c([N+](=O)[O-])cc(C(C)(C)C)cc1[N+](=O)[O-] (stereo not drawn)	inactive	
O=C(NC(=O)c1c(F)cccc1F)Nc1ccc(Oc2ccc(C(F)(F)F)cc2Cl)cc1F	24.5 µM (active)	
CCCCC(CC)COC(=O)OOC(C)(C)C (stereo not drawn)	inactive	
CC1CN1 (stereo not drawn)	inactive	
O=S(=O)(NS(=O)(=O)C(F)(F)F)C(F)(F)F	1.23 µM (active)	
O.O.O.O.O.O.O.O=S(=O)([O-])[O-].[Co+2]	inactive	

Experiment: qHTS RealTime-Glo MT Cell Viability Assay in HEK293 cells - 8 hour (AID 1224887); further: top concentration of the series differs between compounds; nearly all actives have a fitted effect of over 50% in size
Settings: RealTime-Glo luminescence; series mostly up to 76.8 µM
Procedure, shortened: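 Nonlytic bioluminescent viability monitoring. HEK293 at 600 cells/well with reagent; 5 h settle; compound transfer by pintool; plates held at 37 C and read at set time points.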

SMILES	Potency
CSC(=O)c1c(C(F)F)nc(C(F)(F)F)c(C(=O)SC)c1CC(C)C	inactive
O=C(NC(=O)c1ccccc1Cl)Nc1ccc(OC(F)(F)F)cc1	inactive
Oc1cccc(Cl)c1Cl	inactive
C[C@@H]1CC2=CC(=O)CC[C@@H]2[C@H]2CC[C@@]3(C)[C@@H](CC[C@]3(C)O)[C@@H]21	inactive
CSSC	inactive
N#CCCl	inactive
CC#C[C@]1(O)CC[C@H]2[C@@H]3C[C@H](C)C4=CC(=O)CC[C@]4(C)[C@H]3CC[C@@]21C	inactive

Experiment: A CellTox Green Cytotoxicity Assay to monitor cytotoxicity in HEK293 cells - 16 hour (AID 1224888); further: nearly all actives have a fitted effect of over 35% in size; further: potency means the concentration at half of the fitted maximal effect
Settings: CellTox Green fluorescence; series mostly up to 76.8 µM
Procedure, shortened: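 Cytotoxicity was tracked continuously in HEK293 cells by a DNA-binding dye excluded from viable cells. Compounds were transferred in DMSO 5 h after seeding; fluorescence was recorded at intervals up to 40 h.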

SMILES	Potency	activity change
Nc1cc(Cl)ccc1Cl	inactive	
O=c1[nH]c(Cl)c(Cl)cc1Cl	inactive	
CSC(=O)c1c(C(F)F)nc(C(F)(F)F)c(C(=O)SC)c1CC(C)C	inactive	
CC(Cc1ccccc1)N(C)Cc1ccco1 (stereo not drawn)	inactive	
O=C(CCCCl)c1ccc(F)cc1	inactive	
O=C(NC(=O)c1ccccc1Cl)Nc1ccc(OC(F)(F)F)cc1	inactive	
Oc1cccc(Cl)c1Cl	inactive	
O=C(N[C@H]1N=C(c2ccccc2F)c2cccc3c2N(CC3)C1=O)c1cc2ccccc2[nH]1	inactive	
CNC(C)(C)Cc1ccccc1	inactive	
O=[N+]([O-])[O-].[Tl+]	inactive	
ClC(Cl)C(Cl)(Cl)Cl	inactive	
C[C@@H]1CC2=CC(=O)CC[C@@H]2[C@H]2CC[C@@]3(C)[C@@H](CC[C@]3(C)O)[C@@H]21	inactive	
CC(=O)[O-].CC(=O)[O-].CC(=O)[O-].[Sb+3]		0.422% [at 2.72 µM, active compounds read high]
COP(=S)(OC)Oc1nc(Cl)c(Cl)cc1Cl	inactive	
[O-][Cl+3]([O-])([O-])O	inactive	
CC(C)[C@@H](Nc1ccc(C(F)(F)F)cc1Cl)C(=O)OC(C#N)c1cccc(Oc2ccccc2)c1 (stereo partly drawn)	inactive	
CSSC	inactive	
CSC1=N[C@@](C)(c2ccccc2)C(=O)N1Nc1ccccc1	inactive	
N#CCCl	inactive	
CCCC[N+]1(C)CCCC1 (tested in a mixture with another compound)	inactive	
COC(=O)/C=C(\C)OP(=O)(OC)OC	inactive	
COP(=S)(OC)Oc1ccc([N+](=O)[O-])c(C)c1	inactive	
CCC[CH2][Sn]([CH2]CCC)([O]C(C)=O)[O]C(C)=O	4.4 µM (active)	
CC#C[C@]1(O)CC[C@H]2[C@@H]3C[C@H](C)C4=CC(=O)CC[C@]4(C)[C@H]3CC[C@@]21C	inactive	
CC1CCCC1	inactive	
CCCCn1cc[n+](C)c1.[Cl][Fe-]([Cl])([Cl])[Cl]	inactive	
CCCCC(CC)COC(=O)OOC(C)(C)C (stereo not drawn)	inactive	
CC1CN1 (stereo not drawn)	inactive	
O=S(=O)(NS(=O)(=O)C(F)(F)F)C(F)(F)F	inactive	
